FECH inh = inhibitors of human ferrochelatase, primary screen, biochemical, purified FECH, Ni-mesoporphyrin absorbance | Ni-mesoporphyrin absorbance 550 nm | 20,000 tested, 3.3% active | calls only at 10 µM (by protocol);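 active means enzyme reaction rate more than 3 SD below the solvent-only control wells on the same plate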;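 further: lower slope than DMSO wells means FECH inhibition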
Target sequence (P22830 whole entry, looked up): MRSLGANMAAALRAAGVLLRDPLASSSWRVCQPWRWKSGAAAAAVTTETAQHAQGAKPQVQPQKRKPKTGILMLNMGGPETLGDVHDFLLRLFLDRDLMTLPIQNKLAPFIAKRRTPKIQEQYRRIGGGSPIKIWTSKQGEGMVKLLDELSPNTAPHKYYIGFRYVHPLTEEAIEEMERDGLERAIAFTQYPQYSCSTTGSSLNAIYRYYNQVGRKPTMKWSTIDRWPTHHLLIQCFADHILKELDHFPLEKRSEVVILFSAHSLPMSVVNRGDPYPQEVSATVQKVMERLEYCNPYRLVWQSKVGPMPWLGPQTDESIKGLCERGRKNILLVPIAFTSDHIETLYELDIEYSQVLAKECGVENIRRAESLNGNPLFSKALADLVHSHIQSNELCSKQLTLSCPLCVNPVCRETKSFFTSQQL
Starred values were filed as active, the others as inactive. Only a selection was taken, and hits are over-represented in it overall.

What do the screens show for `CCc1ccc(S(=O)(=O)Nc2cnc(N(CC)CC)c(C(=O)O)c2)cc1`?
FECH inh: inactive

Results for NS(=O)(=O)c1ccc(CCNC(=O)CN2CCSc3ccccc32)cc1 ?
FECH inh: inactive

What do the screens show for `CCOc1ccc(NC(=O)CN2CCCN(Cc3ccc(Cl)cc3)S2(=O)=O)cc1`?
FECH inh: active

Results for CSc1nc(Nc2ccc(C(C)C)cc2)c(C#N)c(-c2ccc(C)cc2)n1 ?
FECH inh: inactive

Results for COc1ccc(C2C=C(c3ccccc3)Nc3nc(NC(=O)c4ccc(Cl)cc4)nn32)cc1 (stereo not drawn) ?
FECH inh: inactive

What do the screens show for `Cc1cccc(-c2noc(CN(C)Cc3nnc(-c4ccc(C)n4C)o3)n2)c1`?
FECH inh: inactive

Results for CCCCOc1ccc(CNC(=O)CN2C(=O)c3cccnc3Sc3ccccc32)cc1 ?
FECH inh: active

How did Cc1ccc(C2=CC(c3ccc(Cl)cc3)n3nc(NC(=O)c4ccccc4)nc3N2)cc1 (stereo not drawn) do in these assays?
FECH inh: active

What do the screens show for `CC(C)n1cnc2nc(CSc3ccccc3NC(=O)COc3ccccc3F)cc(=O)n21`?
FECH inh: active

How did NC(=O)c1ccc(NC(=O)CCN2CCCC(Cc3cccnc3)C2)cc1 (stereo not drawn) do in these assays?
FECH inh: inactive

How did CCc1noc(CN(CC)C(=O)c2ccccc2N2CCCC2)n1 do in these assays?
FECH inh: inactive

What do the screens show for `CCCc1cc(=O)n2[nH]c(CNc3cccc(C)c3C)nc2n1`?
FECH inh: active

What do the screens show for `Cc1ccc(N2C(=O)CCS2(=O)=O)cc1S(=O)(=O)Nc1cccc(F)c1`?
FECH inh: inactive

Results for COc1ccccc1-c1cc2n(C)c(C)c(CCC(=O)NC3CCCCC3)c(=O)n2n1 ?
FECH inh: inactive

Results for Cc1ccn2c(=O)cc(COc3cccc(NC(=O)c4cccc(Br)c4)c3)nc2c1 ?
FECH inh: inactive

Results for CCCn1cnc2nc(CSc3ccccc3NC(=O)c3ccccc3)cc(=O)n21 ?
FECH inh: inactive

Results for Cc1ccc(NC(=O)CN2CCN(Cc3ccccc3)S2(=O)=O)cc1 ?
FECH inh: inactive

Results for CCc1ccc(NC(=O)Nc2ccc(Sc3c(CC)c(C)nc4ncnn34)cc2)cc1 ?
FECH inh: inactive

What do the screens show for `Cc1ccc(C2=CC(c3ccccc3Cl)n3nc(NC(=O)c4ccccc4)nc3N2)cc1` (stereo not drawn)?
FECH inh: inactive

Results for COc1ccc(CNc2cc(-n3nc(C)cc3C)ncn2)cc1 ?
FECH inh: inactive

Results for Nc1ccc(S(=O)(=O)N2CCOCC2)cc1S(N)(=O)=O ?
FECH inh: active

What do the screens show for `Cc1cccc(N2CCN(c3ncc(NS(=O)(=O)c4ccc(F)cc4)cc3C(=O)O)CC2C)c1` (stereo not drawn)?
FECH inh: inactive

Results for CCc1c(C)nc2ncnn2c1Sc1ccccc1NC(=O)c1cccc(C)c1 ?
FECH inh: inactive

How did Cc1ccc(S(=O)(=O)N(Cc2nc3nc(C)c(Cl)c(C)n3n2)c2ccccc2)cc1 do in these assays?
FECH inh: inactive

What do the screens show for `Cc1cc(C)n2nc(CN(C(=O)c3ccc(F)cc3)c3ccccc3)nc2n1`?
FECH inh: inactive

What do the screens show for `CSc1nc(Nc2ccccc2F)c(C#N)c(-c2ccc(C)cc2)n1`?
FECH inh: inactive

How did CNS(=O)(=O)c1ccc(CCC(=O)N2CCC3(CCCNC3)C2)cc1 (stereo not drawn) do in these assays?
FECH inh: inactive

Results for COc1cccc(CNC(=O)CSc2cc(Oc3cc(C)cc(C)c3)ncn2)c1OC ?
FECH inh: active

How did Cc1cccc(C(=O)N2CC[C@@H](c3ccc4ccccc4c3)[C@H](O)C2)n1 do in these assays?
FECH inh: inactive

What do the screens show for `CCCc1cc(=O)n2[nH]c(CNc3ccc(C)c(Cl)c3)nc2n1`?
FECH inh: active

Results for C=CCn1nc(C)c(-c2c(-c3ccccc3)ncn2CCS(C)(=O)=O)c1C ?
FECH inh: inactive

How did CN(Cc1ccccc1)Cc1cc(=O)n2[nH]c(-c3ccc(C(C)(C)C)cc3)nc2n1 do in these assays?
FECH inh: inactive

What do the screens show for `CSc1nc(-c2ccc(C)cc2)c(C#N)c(N2CCN(c3ccc(F)cc3)CC2)n1`?
FECH inh: inactive

How did Cc1c(C(=O)NCc2snnc2C(C)C)sc2ncn(C)c(=O)c12 do in these assays?
FECH inh: inactive

How did CN(C)Cc1cc(-c2nccn2CCn2cccn2)ccc1O do in these assays?
FECH inh: inactive

What do the screens show for `Cc1ccc(CN2C(=O)N(c3ccc(C)c(F)c3)S(=O)(=O)c3ccccc32)cc1C`?
FECH inh: inactive

What do the screens show for `COc1cc(C(=O)Nc2ccc(Cl)c(N3CCCS3(=O)=O)c2)cc(OC)c1OC`?
FECH inh: inactive
